High-throughput results (PubChem BioAssay)
ssDAF12 agonist = S. stercoralis DAF-12 activation, primary screen; 1% of 370,000 active; HEK293 ssDAF-12/GRIP1 lit1-tk-luc reporter, luminescence; % of 3 µM dafachronic acid response; activation, % at 6.8 µM; AID 652126;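 active = activation above the mean over all tested compounds plus 3 SD, cut at about 0.9% in these data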;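 note: 0% = DMSO-only wells and 100% = 3 µM delta7-dafachronic acid wells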
hgDAF-12 ag = agonists of H. glycines DAF-12 nuclear receptor; 1.8% of 370,000 active; AID 687014; HEK293 GAL4-hgDAF12 UAS-luciferase reporter, agonist luminescence; normalized to butyrate control; activation, % at 6.8 µM;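 active = activation above a cutoff set at the mean of all screened compounds plus 3 SD, cut at about 10% in these data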;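 note: 0% = DMSO wells and 100% = sodium butyrate wells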
DAX1 inh-1 = blocks DAX1 repression of SF-1 activated StAR promoter; HEK293T StAR-luciferase reporter, SF-1/DAX-1 repression relief; AID 652010; 1.1% of 370,000 active; inhibition, % at 6.8 µM;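 active = inhibition above the mean over all tested compounds plus 3 SD, cut at about 3.6% in these data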;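 note: 0% = DAX-1 cells with DMSO and 100% = cells lacking DAX-1 with DMSO; higher inhibition means more luminescence from relief of DAX-1 repression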
DAX1 inh-2 = inhibits human nuclear receptor DAX1; inhibition, % at 6.75 µM; HEK293 Gal4-DAX1 luciferase reporter, luminescence; AID 504766; 0.99% of 340,000 active;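 active = inhibition above the mean over all tested compounds plus 3 SD, cut at about 4.2% in these data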;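 note: 0% = DAX1-transfected cells with DMSO and 100% = empty-vector control cells with DMSO; inhibition shows as a rise in luminescence from relieved DAX1 repression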
Target sequence (P51843 207-470 limits assumed): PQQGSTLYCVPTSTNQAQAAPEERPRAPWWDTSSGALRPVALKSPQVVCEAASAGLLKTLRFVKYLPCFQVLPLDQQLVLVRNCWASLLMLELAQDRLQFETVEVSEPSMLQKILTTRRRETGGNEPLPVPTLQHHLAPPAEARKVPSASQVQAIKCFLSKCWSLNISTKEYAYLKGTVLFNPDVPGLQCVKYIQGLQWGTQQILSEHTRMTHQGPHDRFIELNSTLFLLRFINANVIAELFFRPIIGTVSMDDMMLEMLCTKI
hcDAF12 agonist = activates DAF-12 receptor from parasite H. contortus; HEK293 hcDAF-12 lit1-tk-luc reporter, luminescence; 0% DMSO, 100% Δ7-dafachronic acid; activation, % at 6.8 µM; 1.4% of 370,000 active;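 active = activation above the mean of all tested compounds plus 3 SD, cut at about 5.5% in these data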;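 note: 100% = response to 3 µM Δ7-dafachronic acid high control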
* = called active by the depositor; . = no result shown. Rows were chosen to be rich in hits. Some 4.1% of all compounds tested hit in one or more screens of this group.

SMILES	ssDAF12 agonist	hgDAF-12 ag	DAX1 inh-1	DAX1 inh-2	hcDAF12 agonist
COc1cc(CO)ccc1OCc1ccc(Cl)nc1	1.3*	11*	0	4	3
COc1ccc(NC(=O)CN2CCN(c3ccccc3)CC2)cc1	-1	12*	-1	0	0
Cc1nc(SCc2cccc(C(=O)O)c2)nc2c1CCCC2	-2	-9	-1	-1	-5
COc1ccc2c(c1OC)C(=O)N(c1ccc(C)cc1)C2	-1	12*	3	6.2*	4
C#CCNC(=O)C[C@H]1C[C@@]2(C(=O)OC)C(=C[C@H](C(C)C)O[C@@H]2C2CC2)N(CCc2ccc(OC)c(OC)c2)C1=O	-1	-3	-1	.	-2
COc1ccc(-c2nnc(SCC(=O)NN=Cc3c(O)ccc4ccccc34)n2-c2ccc(OC)cc2)cc1	-1	-4	-2	.	-2
c1ccc(-c2ncc3ccccn23)cc1	-2	3	0	1	1
COc1ccc(C(=O)OCC(=O)c2ccc3c(c2)NC(=O)CO3)cc1OC	0	1	0	0	0
Cc1cc(C(=O)NN=Cc2cccc(O)c2)n[nH]1	-1	4	1	.	1
O=C(N/N=C/c1c[nH]c2ccccc12)c1cc(Br)ccc1O	1.3*	10	0	-1	5
O=c1c2c(nc3n1CCCCC3)sc1c(O)c(Br)ccc12	0	6	4.4*	2	4
CC(=O)Nc1ccc(-c2cc(N)n(-c3ccccc3)n2)cc1	-1	11*	3.9*	2	4
COc1cccc(NC(=O)c2ccc3nc(C)sc3c2)c1	0	8	1	5.5*	5.8*
O=[N+]([O-])c1cccc(C2=Nn3c(nnc3-c3ccccc3)SC2)c1	-1	6	-2	.	-2
CCN(CC)CCCNC(=O)C(C)n1c2ccccc2c2nc(=O)cc(C)n21 (stereo unspecified)	-1	-1	1	5.4*	-1
CON(C)S(=O)(=O)c1cccc(C(=O)N(CC(=O)Nc2ccccc2C(F)(F)F)Cc2ccco2)c1	-2	-4	0	-1	2
O=C(COC(=O)CCS(=O)(=O)c1ccc(Cl)cc1)Nc1ncc(Cl)cc1Cl	0	-1	0	4.8*	0
Cc1ccccc1S(=O)(=O)/N=C(/Nc1c(C)n(C)n(-c2ccccc2)c1=O)c1ccccc1	-1	1	-1	0	-1
O=C(c1cc(COc2ccc3c(c2)CCCC3)on1)N1CCCC1	1	10	4.0*	4	4
CCOc1ccccc1N(C(=O)Nc1ccc(Cl)cc1)C1=NCCS1	-1	2	1	-1	5
COCCOc1ccc(C(F)(F)F)cc1NC(=O)CN1C(=O)NC(C)(c2ccc3c(c2)OCO3)C1=O (stereo unspecified)	-1	-4	-1	7.6*	-2
Cc1ccc(-c2nc(C)c(C(=O)O)s2)cc1	0	11*	3	-1	3
CC(=O)c1ccc(NCCCN2CCC(C(O)(c3ccccc3)c3ccccc3)CC2)cc1	-1	0	1	.	0
COc1ccccc1C(=O)Nc1nnc(-c2ccc3c(c2)CCCC3)o1	0	4	-1	0	-2
Cc1c(/C=C(\CC(=O)O)c2nc3ccccc3s2)cc(C#N)n1C	-1	2	0	1	5.6*
SMILES	ssDAF12 agonist	hgDAF-12 ag	DAX1 inh-1	DAX1 inh-2	hcDAF12 agonist
CCOC(=O)[C@]12CCCCC/C=C\1N(CCc1ccc(Cl)cc1)C(=O)[C@H]2CC(=O)NCCCCc1ccccc1	-1	0	-2	.	-2
Cc1cc(C(=O)CN2C(=O)NC3(CCCCCC3)C2=O)c(C)n1C	-1	4	2	0	0
CSc1ccc(C(=O)NCC2CCN(C(=O)C(=O)c3cc4ccccc4o3)CC2)cc1	-1	2	0	.	0
S=C(NN=Cc1ccccn1)N(Cc1ccccn1)Cc1ccccn1	1.0*	5	1	-4	3
Cc1ccc(-c2cc(-c3ccccc3)c(C#N)c(N)n2)o1	-1	-1	-1	-1	-1
COc1ccc(S[C@]2(C(=O)N(C)C)CC(=O)N(C(=O)c3ccccc3)[C@@H]2c2ccc(OC)cc2)cc1	-1	-3	-2	.	-1
COc1ccc(N2C(=O)S[C@@H]3CS(=O)(=O)C[C@@H]32)cc1	-1	-3	0	0	-2
Cc1ccccc1S(=O)(=O)Oc1ccc2ccc(O)cc2c1	-1	9	0	2	2
OC(c1ccc(F)cc1)c1ncc(-c2ccc3ccccc3c2)[nH]1 (stereo unspecified)	-1	11*	1	.	3
COCCNC(=O)CN(C(=O)CCC(=O)Nc1ccccn1)c1ccc(OC)cc1	-1	3	0	5.0*	-2
Cc1ccnc(NC(=S)N2CC3CN(c4cccc(C(F)(F)F)c4)CC3C2)c1 (stereo unspecified)	-2	1	.	.	-2
COc1ccccc1C=NN=Cc1ccccc1O	1	2	1	4	5
O=C(NCC1CCCCC1)c1ccc([N+](=O)[O-])cc1	-1	3	0	10*	0
CSCCC(NC(=O)c1ccco1)C(=O)NC1CCC(C)CC1 (stereo unspecified)	-1	2	3.7*	0	3
CCCCCCn1c(-c2ccc(Cl)cc2Cl)csc1=Nc1ccccc1	0	2	0	.	0
Cc1[nH]c2ccccc2c1CC(=O)Nc1ccc(Nc2cccnc2)c(-c2cc(F)cc(F)c2)c1	0	-5	-1	.	0
CCN1C(=O)N(C(C)=O)[C@H]2C[C@H](C(=O)N3CCCC3)[C@H](C)[C@H](c3ccccc3)C[C@H]21	-1	0	1	.	-1
O=S1(=O)c2ccc(N3CCCC3)cc2Oc2ccccc2CN1Cc1cn(Cc2ccc(C(F)(F)F)cc2)nn1	-1	-3	-1	.	-1
CCN1CCN(Cc2ccc(NC(=O)Nc3ccc(OC)cc3)cc2)CC1	-1	9	0	4.3*	0
CCCCCc1ccc(-c2n[nH]c(=O)c3ccccc23)cc1	-2	10	0	.	1
CCOn1c(=O)c(-c2cccs2)[n+]([O-])c2ccccc21	-1	0	-1	5.2*	1
O=C(N/N=C/c1cc(Cl)ccc1O)c1ccccc1Br	1.5*	-4	0	-2	-3
COc1ccccc1NC(=O)Cn1nnc(-c2ccccc2NC(=O)c2cc3ccccc3oc2=O)n1	1	7	3	2	14*
COc1ccc2nc(NC(=O)CN3CCOCC3)sc2c1	-1	11*	0	1	1
c1ccc2cc(Cn3ccc4ccc(-c5ccc6cc[nH]c6c5)cc43)ccc2c1	1.2*	0	-1	.	3
CCOC(=O)[C@]12CCCCC/C=C\1N(Cc1ccc(OC)cc1)C(=O)[C@H]2CC(=O)NCC12CC3CC(CC(C3)C1)C2	-1	-2	0	.	-1
CC(=O)Nc1ccc(C(=O)COC(=O)c2cccs2)c(F)c1	0	11*	3	1	2
